In ChEMBL document CHEMBL1157539, “Thousands of chemical starting points for antimalarial lead identification” (Nature, 2010):

tested on: HepG2; experiment: GSK_TCMDC: Percent inhibition of human HepG2 cell line. Test compounds present at 10uM.; assay type: functional

Q: For `COCCN1CCC(N(Cc2ccc(-c3ccc(C(F)(F)F)cc3)cc2)C(=O)Cn2c(CCc3cccc(F)c3F)cc(=O)c3c2CCC3)CC1.O=C(O)C(O)C(O)C(=O)O`, which Inhibition is on record?
A: Its Inhibition is 31%.

Q: For `CC1(C)NC(N)=NC(=N)N1OCc1cc(Cl)c(Cl)cc1CON1C(=N)N=C(N)NC1(C)C`, which Inhibition is on record?
A: The Inhibition was 36%.

Q: `CCc1c(CCNCCCC(C)CCNCCc2ccc(OC)c(OC)c2CC)ccc(OC)c1OC.Cl` (stereo not given) was tested. Which Inhibition did it give?
A: Its Inhibition is 99%.

Q: With `O=[N+]([O-])c1ccc(C(O)P(=O)(c2ccccc2)c2ccccc2)cc1` (stereo not given) as the molecule, how does the Inhibition read?
A: Its Inhibition is 1%.

Q: With `O=C(Nc1cccc(CN2CCCN(CCc3ccccc3)CC2)c1)c1ccc(Cl)c(Cl)c1.O=C(O)C(F)(F)F` as the molecule, how does the Inhibition read?
A: The Inhibition was 41%.

Q: For `CCN(CC)CCN(Cc1ccc(-c2ccc(C(F)(F)F)cc2)cc1)C(=O)Cn1c(CCc2cccc(F)c2F)nc(=O)c2ccc(C(F)(F)F)cc21.O=C(O)C(O)C(O)C(=O)O`, which Inhibition is on record?
A: Its Inhibition is 19%.

Q: For `CCC(C)CN1CCN(c2ccc(NC(=O)c3cccs3)cc2)CC1C.O=C(O)C(F)(F)F` (stereo not given), which Inhibition is on record?
A: The Inhibition was 0%.

Q: For `Cc1c(Br)cc2nc(-c3ccc(C(=O)NC4CCN(Cc5ccccc5)CC4)cc3)[nH]c2c1C`, which Inhibition is on record?
A: Its Inhibition is 4%.

Q: For `Cc1noc(C)c1-c1ccc2c(Nc3cccc4c3-c3ccccc3C4=O)c(C(=O)NCc3ccccc3I)cnc2c1`, which Inhibition is on record?
A: The Inhibition was 27%.

Q: For `O=C(NCCNc1nc(NCCNC(=O)Nc2ccccc2)c2ccc(=O)n(-c3c(F)cccc3F)c2n1)Nc1ccccc1`, which Inhibition is on record?
A: The Inhibition was 1%.

Q: With `O=C(CN1CCN(C(C(=O)Nc2cc(C(F)(F)F)ccc2Cl)c2ccccc2)CC1)NC1CC1` (stereo not given) as the molecule, how does the Inhibition read?
A: Its Inhibition is 0%.

Q: How did the Inhibition turn out when `CCC(c1ccccc1)c1nn2c(-c3cccs3)nnc2s1` (stereo not given) was run?
A: Its Inhibition is 10%.

Q: Which Inhibition does the source give for `COc1ccc(CN2CCC(CNCC(c3ccccc3)c3ccccc3)CC2)cc1.O=C(O)C(F)(F)F` here?
A: The Inhibition was 84%.

Q: Which Inhibition does the source give for `COc1ccc(-c2cnc(NCc3ccccc3)nc2)cc1CNC1CCN(C)CC1.O=C(O)C(F)(F)F` here?
A: Its Inhibition is 19%.

Q: How did the Inhibition turn out when `COc1ccc(O)c(Cc2cnc3nc(N)nc(N)c3c2C)c1.O=C(O)C(F)(F)F` was run?
A: The Inhibition was 56%.

Q: With `Cc1nc(-c2nc(N3CCC(C(N)=O)CC3)ncc2-c2ccsc2)sc1C` as the molecule, how does the Inhibition read?
A: Its Inhibition is 0%.

Q: How did the Inhibition turn out when `COc1ccc2nc3ccccc3c(NCCN3CCN(C)CC3)c2c1` was run?
A: Its Inhibition is 11%.

Q: Which Inhibition does the source give for `COc1cc2c(cc1C(F)(F)F)N(C(=O)Nc1cc(F)c(F)c(-c3cccnc3)c1)CC2` here?
A: The Inhibition was 20%.

Q: Which Inhibition does the source give for `O=C(O)C(F)(F)F.O=S(=O)(NCCN1CCCC1)c1ccc(-c2ccc(CNC3Cc4ccccc4C3)cc2)cc1F` here?
A: The Inhibition was 33%.

Q: How did the Inhibition turn out when `O=C(COc1ccc(C(=O)c2ccccc2)cc1)Nc1nccs1` was run?
A: The Inhibition was 0%.

Q: With `O=C(NC1CCN(Cc2ccc(O)cc2)CC1)c1ccc(Cl)c(Cl)c1.O=C(O)C(F)(F)F` as the molecule, how does the Inhibition read?
A: Its Inhibition is 1%.

Q: Which Inhibition does the source give for `Clc1cc(Nc2ncnc3sc(C#Cc4ncc[nH]4)cc23)ccc1OCc1ccccn1` here?
A: Its Inhibition is 10%.

Q: For `CC(Cc1ccc(C(=O)OC(c2ccccc2)c2ccccc2)cc1)NCC(O)c1ccccc1.Cl` (stereo not given), which Inhibition is on record?
A: Its Inhibition is 83%.

Q: For `Cc1ccc(Cn2c(N3CCC(C(=O)NCc4cccs4)CC3)nc3ccccc32)cc1`, which Inhibition is on record?
A: The Inhibition was 0%.

Q: `Cl.Fc1cc(CN2CCCC2)ccc1OCCCN1CCN(c2cccc(Cl)c2Cl)CC1` was tested. Which Inhibition did it give?
A: Its Inhibition is 67%.

Q: Which Inhibition does the source give for `CC(C)Cc1cn(-c2nc(-c3nc4ccccc4[nH]3)cs2)c2cc(Cl)ccc12.Cl` here?
A: The Inhibition was 9%.

Q: How did the Inhibition turn out when `Cc1[nH]c(C)c(-c2ccc(OCc3ccc(F)cc3)nc2)c(=O)c1Br` was run?
A: The Inhibition was 41%.

Q: How did the Inhibition turn out when `CC(C)C[C@@H](CNC[C@H](CC(C)C)NC(=O)OC(C)(C)C)NC(=O)OC(C)(C)C` was run?
A: Its Inhibition is 4%.

Q: With `O=C(Nc1ccc(Cn2nc(Cl)c(N3CCCNCC3)cc2=O)cc1)Nc1ccc(-c2ccccc2)cc1.O=C(O)C(F)(F)F` as the molecule, how does the Inhibition read?
A: Its Inhibition is 89%.

Q: Which Inhibition does the source give for `Cc1nn(-c2ccccc2)c2c1C(c1ccc(C(C)C)cc1)N1C(=N2)N(Cc2ccccc2)c2ccccc21` (stereo not given) here?
A: Its Inhibition is 7%.

Q: How did the Inhibition turn out when `COc1ccc2nccc([C@@H](O)CN3CCC(NC(=O)c4[nH]c5ccccc5c4-c4ccccc4)CC3)c2c1` was run?
A: Its Inhibition is 18%.

Q: With `O=C(O)C(F)(F)F.c1cc(-c2ccc(CNCCc3ccncc3)cc2)cc(-c2nc3ccccc3[nH]2)c1` as the molecule, how does the Inhibition read?
A: The Inhibition was 41%.

Q: For `Nc1nccc2ccc(-c3cccc(OCc4ccccc4)c3)cc12.O=C(O)C(F)(F)F`, which Inhibition is on record?
A: The Inhibition was 47%.

Q: How did the Inhibition turn out when `Cc1cccc2nc(-c3cccc(-c4cccc(CNCc5cnn(-c6ccccc6)n5)c4)c3)[nH]c12.O=C(O)C(F)(F)F` was run?
A: The Inhibition was 12%.

Q: For `CC(C)(C)c1ccc(N2C(N)=NC(N)=NC2(C)C)cc1.Cl`, which Inhibition is on record?
A: Its Inhibition is 27%.

Q: With `O=C(Nc1ccc(Cl)cc1)Nc1cccc(CCNCc2ccccc2)c1.O=C(O)C(F)(F)F` as the molecule, how does the Inhibition read?
A: Its Inhibition is 16%.

Q: With `C[C@@H](CC1CCCCC1)OC(=O)N(C)[C@@H]1CCN(C#N)C1` as the molecule, how does the Inhibition read?
A: The Inhibition was 5%.

Q: How did the Inhibition turn out when `N=C(N)NN=Cc1c[nH]c2ccc(-c3ccccc3)cc12.O=C(O)/C=C\C(=O)O` was run?
A: Its Inhibition is 15%.

Q: Which Inhibition does the source give for `O=C(Nc1cccc(CN2CCN(Cc3ccc(O)cc3)CC2)c1)c1ccc(Cl)c(Cl)c1.O=C(O)C(F)(F)F` here?
A: The Inhibition was 30%.

Q: `Cc1cccc(CNc2nc(C)cc(N[C@@H](Cc3ccccc3)C(=O)NC3CCCC3)n2)c1.O=C(O)C(F)(F)F` was tested. Which Inhibition did it give?
A: Its Inhibition is 51%.
